MITF inh: inhibitors of human MITF; inhibition, % at 2.6 µM; O75030; 650,000 tested, 0.91% active; AID 1259374; AlphaScreen MITF homodimerization, bead proximity signal; in the data active means inhibition above about 50%
Target sequence (O75030 whole entry, looked up): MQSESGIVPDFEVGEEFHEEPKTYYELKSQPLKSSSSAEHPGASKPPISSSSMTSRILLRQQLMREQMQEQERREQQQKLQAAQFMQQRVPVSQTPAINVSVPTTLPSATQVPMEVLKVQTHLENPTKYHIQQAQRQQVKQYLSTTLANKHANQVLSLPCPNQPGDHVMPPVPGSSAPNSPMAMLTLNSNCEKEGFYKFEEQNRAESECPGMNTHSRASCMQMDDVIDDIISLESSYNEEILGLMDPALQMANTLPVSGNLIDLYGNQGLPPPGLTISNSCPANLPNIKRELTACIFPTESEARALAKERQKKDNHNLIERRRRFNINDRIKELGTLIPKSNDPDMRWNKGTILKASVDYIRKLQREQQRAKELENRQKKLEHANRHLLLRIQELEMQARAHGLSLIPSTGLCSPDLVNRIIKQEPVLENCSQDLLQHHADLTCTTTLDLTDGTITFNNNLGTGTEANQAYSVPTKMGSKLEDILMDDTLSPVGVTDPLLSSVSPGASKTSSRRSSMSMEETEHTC
FBW7 activator: human FBW7 E3 ligase activation, primary screen; Q969H0; normalized activity (activation), % at 26.1 µM; AID 1259310; 650,000 tested, 0.13% active; AlphaScreen FBW7–phospho-cyclin E peptide binding, activator screen; in the data active means normalized activity above about 1.9%;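 further: purified mutant Fbw7 with reduced substrate affinity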
TEAD-YAP inh: TEAD-YAP interaction inhibition; 640,000 tested, 1.4% active; inhibition, % at 9.12 µM; HEK-TIYL cells, TEAD-Gal4/YAP UAS-luciferase luminescence; in the data active means inhibition above about 32%
GPR151 ag: activators of human GPR151 | PathHunter beta-arrestin GPR151 cells, luminescence | activation, % at 11.2 µM | 650,000 tested, 1% active; in the data active means activation above about 4.9%
MITF inh conf: human MITF inhibition, confirmation; shares compounds with MITF inh; AlphaScreen MITF homodimerization, biotin/His-MITF beads; AID 1259372; inhibition, % at 2.6 µM; 4,700 tested, 16% active;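 active means inhibition above a cutoff derived from the DMSO control wells, cut at about 28% in these data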;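 further: inhibitors lower the bead chemiluminescence by keeping MITF from dimerizing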
AlphaScreen DR: counter-screen: compounds optically interfering with AlphaScreen; IC50, µM; 480 tested, 6% active; shares compounds with MITF inh; AlphaScreen optical interference counterscreen, cell-free; call rule not given here
AS interf ctr: counter-screen: compounds optically interfering with AlphaScreen | AID 1259376 | shares compounds with MITF inh | 4,700 tested, 7.6% active | LysRS AlphaScreen counterscreen, signal interference, triplicate | inhibition, % at 2.6 µM;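 active means inhibition above a cutoff derived from the DMSO control wells, cut at about 30% in these data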
Numbers stand for hits; i = inactive; nt = not tested or not shown. The list is not random: actives were taken first. Their share in the collection is about 3.5%.

SMILES	MITF inh	FBW7 activator	TEAD-YAP inh	GPR151 ag	MITF inh conf	AS interf ctr	others
COc1ccc(/C=N/NC(=O)COc2ccc(C)cc2)cc1O	i	i	i	i	nt	nt
C=CCn1c(SCC(=O)O)nc2sc(C)c(C)c2c1=O	81	i	i	i	i	i
Oc1c(Cl)cc(Cl)cc1/C=N/Nc1nccnc1Cl	i	i	i	i	nt	nt
CC(=O)C1=C(C)NC(SCC(=O)O)=C(C#N)C1c1ccccc1 (configuration not stated)	i	i	i	i	nt	nt
CNCCCOc1ccc(C)cc1OC	51.8	i	i	i	i	i
OCCN(Cc1ccccc1)Cc1cccc(C(F)(F)F)c1	52	i	i	i	i	i
CCN1C(=O)NC(c2ccc([N+](=O)[O-])cc2)C(C(=O)OCCc2ccccc2)=C1C (configuration not stated)	76	i	i	i	i	i
Clc1cc2c(c3ncccc13)OCN(Cc1cccnc1)C2	93.6	i	83.5	i	96.3	100.4
c1ccc(-n2cnc3c(NCCN4CCOCC4)nc(Nc4ccncn4)nc32)cc1	i	i	i	i	nt	nt
COc1ccc(CNCc2cn3c(-c4ccc(Br)cc4)nnc3s2)cc1	i	i	i	i	nt	nt
CCN(CC(=O)N1CCC(Cc2ccccc2)CC1)S(=O)(=O)c1ccc(Cl)cc1	i	i	i	i	nt	nt
COc1ccc(N2C(=O)NC3CC2(C)Oc2c(OC)cccc23)cc1 (configuration not stated)	i	i	i	i	nt	nt
O=C(CNCc1ccccc1F)Nc1ccccc1N1CCOCC1	74	i	i	i	i	i
COc1ccc(CN2CCN(C)CC2)cc1OCc1ccccc1	i	i	i	i	nt	nt
CCOC(=O)CC(=O)CSc1nc2c(cc1C#N)CN(C)CC2	53	i	i	i	i	i
COC(=O)CN(CCN(CC(=O)O)CC(=O)OC)CC(=O)O	55	i	i	i	41	i
CCOC(=O)c1cnc2ccccc2c1Nc1cccc(OC)c1	73	i	i	i	i	i
Cc1c(Cl)cccc1NC(=O)c1ccccc1C(=O)O	i	i	i	i	nt	nt
CCOc1ccccc1OCCOc1cccc2cccnc12	i	i	i	i	nt	nt
COc1ccc(CN2CCN(Cc3ccc(Cl)cc3)CC2)c(OC)c1OC	82	i	i	i	i	i
CC(=O)N1CCc2c(sc(NC(=O)c3cc(Cl)sc3Cl)c2C#N)C1	i	i	i	i	nt	nt
c1ccc(N2CCN(C3CCN(Cc4ccncc4)CC3)CC2)cc1	75	i	i	i	i	i
Fc1ccc(-c2cnc3ccc(NCc4cccs4)nn23)cc1	i	i	i	i	nt	nt
O=C(Nc1cc([N+](=O)[O-])ccc1F)c1ccccc1	i	i	i	i	nt	nt
CN1CCN(C(=O)c2ccc(-c3nc(Nc4ccccc4)c4ncn(C5CCCCC5)c4n3)cc2)CC1	75	i	i	i	41	i	AlphaScreen DR=i
SMILES	MITF inh	FBW7 activator	TEAD-YAP inh	GPR151 ag	MITF inh conf	AS interf ctr	others
Cc1nc(-c2ccc(NC(=O)c3ccc(C)c(C)c3)cc2)cs1	i	i	i	i	nt	nt
CN1CCC(=NNc2nc3ccccc3[nH]2)CC1	53	i	i	i	i	i
CCCCCCN(CCCCCC)CC(=O)Nc1c2c(nc3ccccc13)CCC2	71	i	i	i	i	i
CC(O)CNCCCOc1ccc(Cl)cc1C(C)(C)C (configuration not stated)	52.4	i	i	i	i	57.2
COc1cccc(CN2CCN(Cc3ccc(OC)c(OC)c3OC)CC2)c1OC	77	i	i	i	i	i
Cc1ccc(NC(=O)CCc2ccccc2)c(O)c1	i	i	i	i	nt	nt
COc1ccc(N(CC(=O)N2CCCCC2)S(=O)(=O)c2ccc(C)cc2)cc1	i	i	i	i	nt	nt
O=[N+]([O-])c1cccc(Cl)c1NCCCNS(=O)(=O)c1ccc(Cl)cc1	i	i	i	i	nt	nt
Cc1cc(Cl)cc(Br)c1OCCNCCN(C)C	53	i	i	i	i	i
Cc1nn(C(=O)c2nn(C)cc2I)c(C)c1Cl	54	i	i	i	i	i
COc1cccc(-c2nc3sc(C)c(C)c3c(=O)[nH]2)c1O	i	i	i	i	nt	nt
COc1ccc(NCc2ccc(O)c3ncccc23)c(OC)c1	75	i	i	i	46	89
O=S(=O)(Nc1ccccn1)c1ccc(N=Cc2ccc3c(c2)OCO3)cc1	74	i	i	i	i	i
Cc1nc(NCCCN(C)C)c2c3c(sc2n1)CCCC3	51	i	i	i	i	i
COC(CNC(=O)c1ccc2c(c1)N=C(C)c1ccccc1S2)OC	i	i	i	i	nt	nt
CCCCC[C@H](O)/C=C/[C@H]1C(=O)C[C@H](O)[C@@H]1C/C=C\CCCCC(=O)NCCCCCNC(=O)CCCC[C@@H]1SC[C@@H]2NC(=O)N[C@@H]21	124	nt	nt	i	123	101
CCN(CC)C(=O)c1sc(NC(=O)COc2ccc(Cl)cc2)c(C#N)c1C	i	i	i	i	nt	nt
Cc1ccc(NC(=O)c2sc3nc4c(c(-c5ccco5)c3c2N)CCCC4)cc1	51.2	i	i	i	i	i
CN(CCOc1ccccc1)Cc1nc2ccc(Cl)cc2n1CCO	78	i	i	i	i	i
O=C(Nc1nc2ccccc2[nH]1)c1cccc(I)c1	i	i	i	i	nt	nt
Cc1[nH]n(-c2ccccc2)c(=O)c1/C=N/Nc1ccc([N+](=O)[O-])cc1	i	i	i	i	nt	nt
COc1ccc(-c2ncc3ccccn23)cc1OC	70	i	i	i	i	36
O=S(=O)(Nc1ccc(N2CCC(NCCc3ccco3)CC2)cc1)c1ccccc1	i	i	i	i	nt	nt
O=C(c1cc2cc([N+](=O)[O-])ccc2oc1=O)N1CCN(c2ccc(Cl)cc2)CC1	i	i	i	i	nt	nt
O=C(NC1(C(F)(F)F)NC(=O)N(Cc2ccccc2)C1=O)c1ccccc1Cl (configuration not stated)	i	i	i	i	nt	nt
SMILES	MITF inh	FBW7 activator	TEAD-YAP inh	GPR151 ag	MITF inh conf	AS interf ctr	others
COc1ccc(C(=O)Nc2ccc3c4c(cccc24)CC3)cc1	i	i	i	i	nt	nt
CCOc1ccccc1CN(C)CCc1ccccn1	88.8	i	i	i	i	i
CCc1nc(-c2ccccc2)c2ccccn12	55	i	i	i	i	i
Cc1cccc(N(C)C(=O)Cn2ncc3c2-c2ccccc2OC3)c1	i	i	i	i	nt	nt
CCn1c(SCC(=O)NC(C)(C)C)nnc1-c1cccs1	i	i	i	i	nt	nt
CCCNc1ccnc(Nc2ccc(-n3ccnc3)cc2)n1	i	i	i	i	nt	nt
CCN1C(=O)/C(=C\C(C)=C\c2ccco2)SC1=S	i	i	i	i	nt	nt
COc1ccc(CN2CCC(N3CCN(c4ccccc4)CC3)CC2)c(OC)c1	59.9	i	i	i	i	i
CCCCC(CC)CNCC(O)COCc1ccc(OC)c(OC)c1 (configuration not stated)	65.4	i	i	i	i	i
Cc1ccc(C)c(OCCCNC(C)(C)C)c1	i	i	i	i	nt	nt
